Where “and” joins values, the source holds several entries; their conditions need not be identical. Equal entries are not always repeated. Inconclusive results are not listed. A call without a number means that no potency is given here. Some structures have more than one record in an assay (separate samples or runs), and their calls can disagree. Calls of active or inactive are those of the source. Unless noted, the call rests on the fitted dose curve; in most records, active means well fitted curve in the direction sought with a large enough effect in the repeat runs; inconclusive means weak or mixed curves; inactive means no such curve, though single readings can be large; an effect the other way counts as inactive or inconclusive.
Legend:
[1] = qHTS assay to identify small molecule antagonists of the estrogen related receptor (ERR) signaling pathway from Tox21 library - cell viability counter screen (AID 1224834); further: nearly all actives have a fitted effect of over 30% in size
Outline: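 Cytotoxicity of test substances is gauged in the same ERR cells used for the antagonist screen, after 17.5 h of compound treatment at 37 C, by CellTiter-Fluor fluorescence measured after 30 min.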

[2] = biological target: Luciferin 4-monooxygenase (Photinus pyralis) (UniProt P08659); experiment: qHTS assay to identify small molecule inhibitors of firefly luciferase (AID 1224835); further: nearly all actives have a fitted effect of over 25% in size
Outline: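 Inhibition of purified Photinus luciferase is measured by luminescence. Substrate levels (D-luciferin, ATP) sit at their KM values. Each compound is tested in a concentration series.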

[3] = qHTS assay to identify small molecule antagonists of the constitutive androstane receptor (CAR) signaling pathway - cell viability counter screen (AID 1224837); further: nearly all actives have a fitted effect of over 45% in size
Outline: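 Multiplexed cytotoxicity read-out for the CAR antagonist screen: double-stable HepG2-CYP2B6-hCAR cells co-treated with 50 nM CITCO (final) and compound over 15 concentrations, incubated 23 hr, then assessed by CellTiter-Fluor fluorescence.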

[4] = biological target: Nuclear receptor subfamily 1 group I member 3 (Homo sapiens) (UniProt Q14994); experiment: qHTS assay to identify small molecule antagonists of the constitutive androstane receptor (CAR) signaling pathway (AID 1224838); further: nearly all actives have a fitted effect of over 40% in size
Outline: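 Compounds were titrated across 15 concentrations onto HepG2 cells double-stably expressing hCAR and a CYP2B6-2.2kb reporter, together with 50 nM CITCO (final). After 24 h at 37 C, luciferase activity was measured by luminescence.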

[5] = biological target: Nuclear receptor subfamily 1 group I member 3 (Homo sapiens) (UniProt Q14994); experiment: qHTS assay to identify small molecule agonists of the constitutive androstane receptor (CAR) signaling pathway (AID 1224839); further: nearly all actives have a fitted effect of over 15% in size; further: potency means the concentration at half of the fitted maximal effect;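 on activation: HepG2 cells stably carrying human CAR and a CYP2B6 luciferase reporter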
Outline: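 Double-stable HepG2 cells (hCAR, CYP2B6-2.2kb) seeded 4 h before compound addition. Exposure 24 h with 0.75 uM PK11195 final. Luciferase detected by ONE-Glo.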

[6] = qHTS assay to identify small molecule antagonists of the estrogen related receptor signaling pathway with the pleiotropic PPARgamma coactivator (PGC) from Tox21 10K library - cell viability counter screen (AID 1224840; active means well fitted cell-killing curve with a large enough effect in the repeat runs, not every such curve was filed as active; further: nearly all actives have a fitted effect of over 40% in size)
Outline: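 Step one, plate 2,000 PGC/ERR cells per well; step two, incubate 6 h at 37 C/5% CO2; step three, pin-transfer compounds; step four, incubate 17.5 h; step five, add CellTiter-Fluor and read fluorescence after 30 min.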

[7] = biological target: Thyrotropin receptor (Homo sapiens) (UniProt P16473); experiment: qHTS assay to identify small molecule agonists of the thyroid stimulating hormone receptor (TSHR) signaling pathway (AID 1224843; calls by dose curve; further: nearly all actives have a fitted effect of over 45% in size)
Outline: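 HEK293 cells stably bearing the thyrotropin receptor were plated at 800 cells/well and challenged with compound (30 min, RT). Accumulated cAMP was quantified via cAMP-d2 competing for cryptate-tagged antibody.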

[8] = qHTS assay to identify small molecule agonists of the hypoxia (HIF-1) signaling pathway - cell viability counter screen (AID 1224844; calls by dose curve; further: nearly all actives have a fitted effect of over 50% in size)
Outline: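 Tox21 10K compounds were added to HRE-bla ME-180 cells (0.5% dialyzed FBS) and incubated 17 hrs at 37C; ATP-based CellTiter-Glo luminescence then reported cell viability in the same wells.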

[9] = qHTS assay to identify small molecule agonists of H2AX (AID 1224845; active means well fitted activation curve with a large enough effect in the signal ratio in the repeat runs, not every such curve was filed as active; the % refers to the signal ratio)
Outline: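 Phospho-H2AX Ser139 measured by HTRF (ex 320 nm; em 665 and 620 nm) after 24 hr antibody incubation. Compounds, 15 concentrations, 0.76% DMSO, were applied to CHO-K1 cells for 3hr at 37C before lysis.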

[10] = qHTS assay to identify small molecule agonists of the hypoxia (HIF-1) signaling pathway (AID 1224846; active means well fitted activation curve with a large enough effect in the signal ratio in the repeat runs, not every such curve was filed as active; the % refers to the signal ratio)
Outline: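 Steps: seed ME-180 HRE-bla cells (2,000/well, 0.5% dialyzed FBS); incubate 5 hrs at 37C; pin-transfer compounds or DMSO; incubate 17 hrs; add LiveBLAzer B/G substrate CCF4-AM; measure reporter activation by FRET.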

[11] = qHTS assay to identify small molecule agonists of H2AX - cell viability counter screen (AID 1224847; calls by dose curve; further: top concentration of the series differs between compounds; nearly all actives have a fitted effect of over 30% in size)
Outline: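 Quantitative HTS viability measurement: CHO-K1 wild-type cells in serum (10% FBS) medium, short 3 hr drug exposure at 37C with 0.76% DMSO, CellTiter-Glo luminescent detection.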

[12] = qHTS RealTime-Glo MT Cell Viability Assay in HepG2 cells - 24 hour (AID 1224867); further: nearly all actives have a fitted effect of over 50% in size
Outline: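 Luminescence read-out: viable HepG2 cells reduce a prosubstrate to a NanoLuc substrate, giving a signal proportional to live cell number. Reads taken at 0, 8, 16, 24, 32 and 40 h of compound exposure at 37 C.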

[13] = qHTS RealTime-Glo MT Cell Viability Assay in HEK293 cells - 32 hour (AID 1224868); further: top concentration of the series differs between compounds; nearly all actives have a fitted effect of over 50% in size
Outline: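 Nonlytic real-time viability readout: viable cells convert prosubstrate to NanoLuc substrate, giving luminescence proportional to live cell number. HEK293, 600 cells/well, compound added after 5 h, continuous culture at 37 C.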

[14] = A CellTox Green Cytotoxicity Assay to monitor cytotoxicity in HEK293 cells - 0 hour (AID 1224869); further: nearly all actives have a fitted effect of over 50% in size; further: potency means the concentration at half of the fitted maximal effect
Outline: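 Cytotoxicity was tracked continuously in HEK293 cells by a DNA-binding dye excluded from viable cells. Compounds were transferred in DMSO 5 h after seeding; fluorescence was recorded at intervals up to 40 h.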

[15] = qHTS assay to identify small molecule agonists of the constitutive androstane receptor (CAR) signaling pathway - cell viability counter screen (AID 1224836); further: nearly all actives have a fitted effect of over 45% in size
Outline: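 Using CellTiter-Fluor, viability of HepG2 cells harbouring hCAR and CYP2B6-2.2kb was measured following 23 h incubation with a 15-concentration compound series plus PK11195 (0.75 uM final).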

[16] = qHTS assay to identify small molecule antagonists of the estrogen related receptor signaling pathway with the pleiotropic PPARgamma coactivator (PGC) from Tox21 10K library (AID 1224841; call rule not given here)
Outline: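 Antagonism in this quantitative HTS is taken from loss of luciferase signal in PGC/ERR cells. Cells (2,000/well) are treated with compounds in DMSO after a 6 h settling period and read by One-Glo luminescence after 18 h.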

[17] = qHTS assay to identify small molecule agonists of the estrogen related receptor signaling pathway with the pleiotropic PPARgamma coactivator (PGC) from Tox21 10K library (AID 1224842); further: nearly all actives have a fitted effect of over 15% in size
Outline: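 Luminescence from One-Glo (30 min, room temperature) measured after PGC/ERR cells had 18 h at 37 C with pinned compound (23 nL in DMSO). Cells had been seeded at 2,000 per well and pre-incubated 6 h.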

[18] = qHTS assay to identify small molecule antagonists of the estrogen related receptor (ERR) signaling pathway from Tox21 library (AID 1224848); further: nearly all actives have a fitted effect of over 50% in size
Outline: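 Reading was by luminescence 30 min after ONE-Glo addition. Before that, ERR cells at 2,000 per well had rested 6 h at 37 C/5% CO2 and then received pin-tooled compounds in DMSO for 18 h at 37 C.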

[19] = qHTS assay to identify small molecule agonists of the estrogen related receptor (ERR) signaling pathway from Tox21 library (AID 1224849; calls by dose curve; further: nearly all actives have a fitted effect of over 15% in size); settings: ERR reporter cell line, ONE-Glo luciferase, 18 h
Outline: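 Agonist signal is luciferase luminescence from an ERR reporter cell line treated 18 h at 37 C with DMSO-dissolved compounds, read 30 min after ONE-Glo addition at room temperature.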

Chain of Thyrotropin receptor (Homo sapiens) (P16473 whole entry, looked up): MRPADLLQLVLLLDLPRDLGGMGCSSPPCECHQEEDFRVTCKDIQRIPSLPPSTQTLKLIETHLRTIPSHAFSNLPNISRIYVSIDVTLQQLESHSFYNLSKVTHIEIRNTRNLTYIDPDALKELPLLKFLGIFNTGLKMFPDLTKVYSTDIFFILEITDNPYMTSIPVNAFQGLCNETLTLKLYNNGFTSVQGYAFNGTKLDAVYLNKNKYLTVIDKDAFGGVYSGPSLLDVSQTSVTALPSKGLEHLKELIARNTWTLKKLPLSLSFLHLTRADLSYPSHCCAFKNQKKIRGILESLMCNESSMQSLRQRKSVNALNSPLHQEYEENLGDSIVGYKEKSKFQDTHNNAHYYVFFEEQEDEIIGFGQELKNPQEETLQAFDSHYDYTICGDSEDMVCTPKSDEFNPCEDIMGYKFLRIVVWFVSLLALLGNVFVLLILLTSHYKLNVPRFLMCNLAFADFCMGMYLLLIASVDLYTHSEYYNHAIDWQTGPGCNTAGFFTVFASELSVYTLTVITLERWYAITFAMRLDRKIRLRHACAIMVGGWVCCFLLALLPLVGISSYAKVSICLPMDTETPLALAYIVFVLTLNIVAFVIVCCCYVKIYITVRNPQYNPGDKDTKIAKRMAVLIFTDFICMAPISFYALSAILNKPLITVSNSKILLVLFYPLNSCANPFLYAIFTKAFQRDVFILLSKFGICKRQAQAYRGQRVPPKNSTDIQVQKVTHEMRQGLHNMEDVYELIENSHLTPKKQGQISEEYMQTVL
Chain of Luciferin 4-monooxygenase (Photinus pyralis) (P08659 whole entry, looked up): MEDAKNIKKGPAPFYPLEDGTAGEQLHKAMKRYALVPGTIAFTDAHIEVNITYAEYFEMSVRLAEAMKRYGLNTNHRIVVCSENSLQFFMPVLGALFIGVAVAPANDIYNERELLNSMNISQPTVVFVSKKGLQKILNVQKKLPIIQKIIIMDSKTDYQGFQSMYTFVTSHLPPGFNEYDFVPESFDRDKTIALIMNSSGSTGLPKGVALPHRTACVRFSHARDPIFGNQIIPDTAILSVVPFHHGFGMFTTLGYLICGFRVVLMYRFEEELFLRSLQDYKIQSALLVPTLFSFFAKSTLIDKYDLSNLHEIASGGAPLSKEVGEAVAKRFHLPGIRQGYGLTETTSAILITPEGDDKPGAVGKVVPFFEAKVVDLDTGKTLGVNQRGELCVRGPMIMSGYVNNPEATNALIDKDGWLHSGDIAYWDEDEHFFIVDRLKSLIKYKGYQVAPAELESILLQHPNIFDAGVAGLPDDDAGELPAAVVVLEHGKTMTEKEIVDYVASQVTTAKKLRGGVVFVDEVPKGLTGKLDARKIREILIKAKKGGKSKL
Chain of Nuclear receptor subfamily 1 group I member 3 (Homo sapiens) (Q14994 whole entry, looked up): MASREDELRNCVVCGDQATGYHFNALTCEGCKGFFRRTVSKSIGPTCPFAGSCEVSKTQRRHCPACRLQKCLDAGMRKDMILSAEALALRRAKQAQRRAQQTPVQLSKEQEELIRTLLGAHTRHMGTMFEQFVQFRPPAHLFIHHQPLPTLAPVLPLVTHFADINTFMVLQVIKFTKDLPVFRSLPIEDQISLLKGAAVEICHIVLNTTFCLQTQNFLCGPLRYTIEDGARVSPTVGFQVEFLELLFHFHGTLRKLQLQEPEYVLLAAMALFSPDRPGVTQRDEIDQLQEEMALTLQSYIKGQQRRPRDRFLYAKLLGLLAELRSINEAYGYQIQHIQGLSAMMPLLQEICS

| Compound | Potency [1] | Potency [2] | Potency [3] | Potency [4] | Potency [5] | Potency [6] | Potency [7] | Potency [8] | Potency [9] | outcome [10] | Potency [11] | outcome [12] | Potency [13] | Potency [14] | Potency [15] | Potency [16] | Potency [17] | Potency [18] | activity change, positive = activation ([19]; at 92.4 µM (top of the series)) | activity change, positive = activation ([19]; at 42.5 µM (top of the series)) |
| --- | --- | --- | --- | --- | --- | --- | --- | --- | --- | --- | --- | --- | --- | --- | --- | --- | --- | --- | --- | --- |
| Nc1cc(Cl)cc(Cl)c1 | inactive | inactive | inactive | inactive | inactive | inactive | inactive | inactive | inactive | inactive | inactive | inactive | inactive | inactive | – | – | – | – | – | – |
| COP(=S)(OC)Oc1ccc(SC)c(C)c1 | inactive | – | inactive | inactive | 60.4 µM (active) and 54.5 µM (active) and 23.7 µM (active) | inactive | – | inactive | inactive | inactive | inactive | inactive | inactive | inactive | – | – | – | – | – | – |
| Nc1ccc([As](=O)(O)O)cc1 | inactive | inactive | inactive | inactive | inactive | inactive | inactive | inactive | inactive | inactive | inactive | inactive | inactive | inactive | – | – | – | – | – | – |
| c1ccc2c(c1)CCCC2 | inactive | inactive | inactive | inactive | inactive | inactive | inactive | inactive | inactive | inactive | inactive | inactive | inactive | inactive | – | – | – | – | – | – |
| Oc1ccc(Cl)cc1 | inactive | – | inactive | inactive | inactive | inactive | inactive | inactive | inactive | inactive | inactive | inactive | inactive | inactive | inactive | – | – | – | – | – |
| CCNc1nc(Cl)nc(NC(C)C)n1 | inactive | inactive | inactive | – | – | inactive | inactive | inactive | inactive | inactive | inactive | inactive | inactive | inactive | – | inactive | inactive | inactive | -5.74% (inactive) and -1.44% (inactive) | – |
| Clc1cnc(Oc2ccc(Oc3ncc(Cl)cc3Cl)cc2)c(Cl)c1 | inactive | inactive | inactive | inactive | inactive | inactive | inactive | inactive | inactive | – | inactive | inactive | inactive | inactive | – | – | – | – | – | – |
| [N-]=[N+]=CC(=O)OC[C@H](N)C(=O)O | inactive | inactive | inactive | – | – | inactive | inactive | inactive | inactive | – | inactive | inactive | inactive | 38.9 µM (active) and inactive | – | inactive | inactive | inactive | 5.95% (inactive) | 3.09% (inactive) |
| NNc1ccccc1 | – | inactive | inactive | inactive | 48 µM (active) and 68.5 µM (active) | inactive | inactive | inactive | inactive | inactive | inactive | inactive | inactive | inactive | inactive | – | – | – | – | – |
| N#Cc1ccccn1 | inactive | inactive | inactive | inactive | inactive | inactive | inactive | inactive | inactive | inactive | inactive | inactive | inactive | inactive | – | – | – | – | – | – |
| O=C(O)C1C(C(=O)O)C2(Cl)C(Cl)=C(Cl)C1(Cl)C2(Cl)Cl (centres undefined) | inactive | inactive | inactive | inactive | inactive | inactive | inactive | inactive | inactive | – | inactive | inactive | inactive | inactive | – | – | – | – | – | – |
| CC(C)(C)C(=O)CCl | inactive | inactive | inactive | – | – | inactive | inactive | inactive | inactive | inactive | inactive | inactive | inactive | inactive | – | inactive | inactive | inactive | 2.78% (inactive) and 6.55% (inactive) | – |
| CC(C)CCCCCCOC(=O)c1ccccc1C(=O)OCCCCCCC(C)C | inactive | inactive | inactive | inactive | inactive | inactive | inactive | inactive | inactive | inactive | inactive | inactive | inactive | inactive | – | – | – | – | – | – |
| CN1C(=O)CCS(=O)(=O)C1c1ccc(Cl)cc1 (centres undefined) | inactive | inactive | inactive | – | – | inactive | inactive | inactive | inactive | – | inactive | inactive | inactive | inactive | – | – | – | – | – | – |
| O=C(O)COc1ccccc1 | inactive | inactive | inactive | inactive | inactive | inactive | inactive | inactive | inactive | inactive | inactive | inactive | inactive | inactive | – | – | – | – | – | – |

From PubChem BioAssay (Tox21)
